Source: PubChem BioAssay
D1 antagonist: human D1 dopamine receptor antagonism. activity change, negative = inhibition, % at 10 µM. 3.2% of 360,000 active. P21728. HEK293 TREx D1 cells, calcium flux, dopamine EC80; active compounds read low. AID 504652; in the data active = activity change below about -30%
Target sequence (P21728 whole entry, looked up): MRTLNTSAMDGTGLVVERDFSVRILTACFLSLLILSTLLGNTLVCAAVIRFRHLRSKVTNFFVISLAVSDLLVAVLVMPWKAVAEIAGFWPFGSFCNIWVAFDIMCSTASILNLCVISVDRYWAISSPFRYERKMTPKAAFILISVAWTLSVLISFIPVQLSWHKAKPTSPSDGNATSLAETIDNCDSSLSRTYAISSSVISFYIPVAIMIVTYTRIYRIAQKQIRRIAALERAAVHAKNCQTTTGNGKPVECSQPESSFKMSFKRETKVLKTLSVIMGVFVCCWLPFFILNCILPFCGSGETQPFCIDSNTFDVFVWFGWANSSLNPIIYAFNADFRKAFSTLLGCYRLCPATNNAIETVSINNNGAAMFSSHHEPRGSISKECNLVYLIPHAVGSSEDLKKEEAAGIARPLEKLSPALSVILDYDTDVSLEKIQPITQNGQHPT
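Inducible Hek293 Trex D1 cells (tetracycline, overnight, 30 C). Calcium dye 30–90 min RT. Antagonist mode: EC80 dopamine added after 180 s compound read.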
D1 PAM: human D1 dopamine receptor positive modulation | P21728 | potentiation, % at 10 µM | 0.036% of 360,000 active | AID 504651 | HEK293 TREx D1 cells, calcium flux, dopamine EC20 potentiation; in the data active = potentiation above about 30%
TRHR enhancer-1: TRH receptor (human) allosteric enhancement; P34981; TRHR cells, fluo-8 calcium fluorescence, EC20 TRH enhancement; enhancement, % at 2 µM; 0.66% of 360,000 active; AID 493056; in the data active = enhancement above about 30%
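TRHR-expressing cells loaded with fluo-8 calcium dye were read kinetically (ex 480/em 530) during compound addition, then stimulated with an EC20 of TRH (10 nM final). Enhancement of the Gq-mediated intracellular calcium response was scored.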
TRHR agonist-1: agonists of human TRH receptor; activation, % at 2 µM; TRHR cells, calcium flux fluo-8, FDSS agonist mode; P34981; AID 493084; 0.18% of 360,000 active
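TRHR-expressing cells, plated overnight in medium with 10% serum, were loaded with fluo-8 calcium dye at room temperature. After a 10 s baseline, library compound was pin-added and calcium release was recorded kinetically (ex 480/em 530) as agonist response.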
D1 ag: human D1 receptor agonism. P21728. HEK293 T-REx D1 cells, calcium flux, agonist mode. activation, % at 2 µM. 1% of 360,000 active. AID 504660
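Agonism was scored from calcium flux recorded over 180 s (1 read/s) after pintool compound addition, following a 10-cycle baseline. Cells were inducible force-coupled HEK293 TREx D1, plated overnight at 30 C and loaded with no-wash calcium dye.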
TRHR enhancer-2: confirmation of human TRH receptor allosteric enhancers | shares compounds with TRHR enhancer-1 | activity change, negative = inhibition, % at 46.1 µM | 970 tested, under 10 active | TRH receptor cell assay, enhancer confirmation qHTS; active = well fitted curve in the direction sought with a large enough effect; inconclusive = small, poorly fitted or top-dose-only effect, or another doubt; inactive = no such curve, though single readings can be large; an effect the other way counts as inactive or inconclusive;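 note: compound effect scored on response to added TRH at EC20 of 10 nM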
TRHR agonist-2: human TRH receptor agonism confirmation | AID 493078 | TRHR-expressing cells, agonist activation read-out | Potency, µM (highest dose often 46.1 µM), most hits filed as activators | 8% of 970 active | shares compounds with TRHR enhancer-1; active = well fitted curve in the direction sought with a large enough effect; inconclusive = small, poorly fitted or top-dose-only effect, or another doubt; inactive = no such curve, though single readings can be large; an effect the other way counts as inactive or inconclusive; note: nearly all actives have a fitted effect of over 75% in size
Each line names hits and unclear results; the compound was inactive in the other large screens (follow-up assays come after a bar, where shown). Most compounds without a hit are left out; they make up all but 4.7% or so of the library. Cut-off read from the data, not from the text of the source, unless noted: active = activation above about 30%; inactive = the rest.

CSc1nnc(N2C(=O)C(O)=C(C(=O)c3ccco3)C2c2ccccc2)s1 (centres undefined)	D1 ag 99.7 | TRHR enhancer-2 inactive | TRHR agonist-2 inactive
CC1CCN(Cc2c(C(=O)N/N=C/c3ccc(C(C)C)cc3)nnn2-c2nonc2N)CC1	TRHR enhancer-1 52.1 | TRHR enhancer-2 inactive | TRHR agonist-2 inactive
O=C(COC(=O)CNC(=O)c1ccccc1)NCCc1ccccc1	none
O=C(Nc1ccccc1C(=O)Nc1ccccc1)c1ccccc1F	TRHR enhancer-1 47.8 | TRHR enhancer-2 inconclusive | TRHR agonist-2 inactive
NC(=O)C1CCN(CC(=O)Nc2ccccc2Sc2ccccc2)CC1	none
COc1ccc(C(=O)NCc2nnnn2-c2ccc(C)c(C)c2)cc1	TRHR enhancer-1 67.7 | TRHR enhancer-2 inactive | TRHR agonist-2 inactive
C[n+]1cn(CC(O)COCc2ccccc2)c2ccccc21 (centres undefined)	TRHR enhancer-1 53 | TRHR enhancer-2 inactive | TRHR agonist-2 inactive
COC(=O)C(C)Sc1ncnc2c1c(-c1ccccc1)cn2-c1ccc(F)cc1 (centres undefined)	none
NC(=O)CN1CCOCCOCCN(CC(N)=O)CCOCCOCC1	TRHR enhancer-1 54.7 | TRHR enhancer-2 inconclusive | TRHR agonist-2 inactive
COc1ccc(CCNC(=O)c2n[nH]c3ccccc23)cc1	none
CCc1ccc(NC(=O)N(Cc2cccnc2)Cc2ccco2)cc1	TRHR enhancer-1 42.8 (no result: D1 antagonist) | TRHR enhancer-2 inconclusive | TRHR agonist-2 16.4µM
CCOc1ccc2nc(SCC(=O)NCc3ccc(S(N)(=O)=O)cc3)sc2c1	none
COc1ccc(-n2ncc(C(=O)NCc3ccccc3)c2C2CCN(C(=O)OC(C)(C)C)CC2)cc1	none
